# Test results as given in PubChem BioAssay AID504862 (Sanford-Burnham Center for Chemical Genomics, 2011).
# Some of the results follow. Unmarked numbers belong to inactive results.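 Rule for the calls: active = average inhibition reaching 50% or more with the compound at 20 µM; inactive = the rest.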
# Test system: diaphorase (Clostridium kluyveri)
# Experiment: C. kluyveri diaphorase inhibition, resazurin coupling – biochemical, fluorescence intensity, 10 µM NADPH, counter-screen for P. falciparum G6PD inhibitor project, confirmation (AID 504862);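 note: resorufin red fluorescence formed as diaphorase reduces resazurin using NADPH; 0% = DMSO with enzyme and 100% = DMSO without enzyme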
# Settings: diaphorase-coupled resazurin reduction, NADPH 10 uM, at 20 µM, stronger effect = higher value
smiles,measurement,value
O=C1NC(=O)N(c2ccccc2)C(=O)/C1=C/c1ccc([N+](=O)[O-])s1,inhibition,47.3%
